Of roughly 7,900 targets only a part is listed; those with a hit were picked by preference. About 0.6% of all pairs of compound and target were hits. A number with no mark means an inactive call.
Experiments:
Assay in all cases: log2 fold change, soluble protein after heating vs DMSO (PISA); higher = thermal stabilisation; K562 cells, 10 uM, 30 min; active = over 0.2 and 3.5 SD of the protein, either way, in both replicates (recomputed)
[1] = compound: CS(=O)(=O)c1ccc(-c2cnc(N)c(C(=O)Nc3ccccc3)n2)cc1
Outline: (§1)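 Aliquots of K562 cells (2×10^6 cells/mL) treated with 10 μM compound for 30 min were heated for 3 min over 48°C-58°C. After pooling and extraction in PBS with 0.5% NP-40 at 4°C, soluble protein from a 21,000xg, 90 min spin was quantified by TMTpro 16plex LC-MS/MS with channel sums equalised. Thermal stability is expressed against control samples, from duplicates, as a log2 fold change.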

crizotinib = compound: C[C@@H](Oc1cc(-c2cnn(C3CCNCC3)c2)cnc1N)c1c(Cl)ccc(F)c1Cl [crizotinib]
Outline: as §1

[2] = compound: C[C@@H]1COCCN1C2=NC(=NC(=C2)C3(CC3)S(=O)(=O)C)C4=C5C=CNC5=CC=C4
Outline: as §1

[3] = compound: C[C@H](C1=CC=C(C=C1)C(=O)NC2=C3C=CNC3=NC=C2)N
Outline: as §1

duvelisib = compound: C[C@H](Nc1ncnc2nc[nH]c12)c1cc2cccc(Cl)c2c(=O)n1-c1ccccc1 [duvelisib]
Outline: as §1

gandotinib = compound: Cc1cc(Nc2cc(CN3CCOCC3)c3nc(C)c(Cc4ccc(Cl)cc4F)n3n2)n[nH]1 [gandotinib]
Outline: as §1

tozasertib = compound: Cc1cc(Nc2cc(N3CCN(C)CC3)nc(Sc3ccc(NC(=O)C4CC4)cc3)n2)n[nH]1 [tozasertib]
Outline: as §1

[4] = compound: Cc1cc(SCc2sc(-c3ccc(C(F)(F)F)cc3)nc2C)ccc1OCC(=O)O
Outline: as §1

doramapimod = compound: Cc1ccc(-n2nc(C(C)(C)C)cc2NC(=O)Nc2ccc(OCCN3CCOCC3)c3ccccc23)cc1 [doramapimod]
Outline: as §1

ispinesib = compound: Cc1ccc(C(=O)N(CCCN)[C@@H](c2nc3cc(Cl)ccc3c(=O)n2Cc2ccccc2)C(C)C)cc1 [ispinesib]
Outline: as §1

Chain of UniProt Q9Y5X3 (Q9Y5X3 whole entry, looked up): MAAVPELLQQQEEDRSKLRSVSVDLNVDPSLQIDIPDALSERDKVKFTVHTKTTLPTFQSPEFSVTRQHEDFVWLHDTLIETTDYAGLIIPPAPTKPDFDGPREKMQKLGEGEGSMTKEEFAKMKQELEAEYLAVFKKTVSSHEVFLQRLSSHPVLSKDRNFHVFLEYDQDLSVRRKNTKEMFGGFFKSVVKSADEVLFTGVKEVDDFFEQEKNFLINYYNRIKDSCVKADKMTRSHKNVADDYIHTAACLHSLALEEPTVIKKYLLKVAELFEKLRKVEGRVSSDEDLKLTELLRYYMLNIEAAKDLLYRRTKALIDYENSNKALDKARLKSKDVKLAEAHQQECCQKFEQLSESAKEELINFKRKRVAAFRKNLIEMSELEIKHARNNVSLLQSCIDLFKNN
Chain of UniProt Q15582 (Q15582 whole entry, looked up): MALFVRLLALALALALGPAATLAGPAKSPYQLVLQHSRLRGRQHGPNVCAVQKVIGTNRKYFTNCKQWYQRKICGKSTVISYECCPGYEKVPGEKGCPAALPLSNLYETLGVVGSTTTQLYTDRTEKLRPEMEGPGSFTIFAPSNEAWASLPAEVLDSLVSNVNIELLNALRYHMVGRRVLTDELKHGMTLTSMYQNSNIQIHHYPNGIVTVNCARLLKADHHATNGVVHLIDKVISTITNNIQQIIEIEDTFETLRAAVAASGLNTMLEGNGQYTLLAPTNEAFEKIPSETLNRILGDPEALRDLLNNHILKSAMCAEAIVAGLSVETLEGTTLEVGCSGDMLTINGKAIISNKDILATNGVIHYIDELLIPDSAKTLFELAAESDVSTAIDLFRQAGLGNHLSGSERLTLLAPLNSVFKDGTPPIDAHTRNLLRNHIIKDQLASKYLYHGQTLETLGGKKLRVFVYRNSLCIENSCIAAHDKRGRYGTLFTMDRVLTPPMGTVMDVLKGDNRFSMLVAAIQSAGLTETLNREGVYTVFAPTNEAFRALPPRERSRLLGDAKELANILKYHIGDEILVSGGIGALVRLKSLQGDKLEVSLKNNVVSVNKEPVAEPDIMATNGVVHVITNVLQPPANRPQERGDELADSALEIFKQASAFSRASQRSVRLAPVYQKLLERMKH
Chain of UniProt Q15833 (Q15833 whole entry, looked up): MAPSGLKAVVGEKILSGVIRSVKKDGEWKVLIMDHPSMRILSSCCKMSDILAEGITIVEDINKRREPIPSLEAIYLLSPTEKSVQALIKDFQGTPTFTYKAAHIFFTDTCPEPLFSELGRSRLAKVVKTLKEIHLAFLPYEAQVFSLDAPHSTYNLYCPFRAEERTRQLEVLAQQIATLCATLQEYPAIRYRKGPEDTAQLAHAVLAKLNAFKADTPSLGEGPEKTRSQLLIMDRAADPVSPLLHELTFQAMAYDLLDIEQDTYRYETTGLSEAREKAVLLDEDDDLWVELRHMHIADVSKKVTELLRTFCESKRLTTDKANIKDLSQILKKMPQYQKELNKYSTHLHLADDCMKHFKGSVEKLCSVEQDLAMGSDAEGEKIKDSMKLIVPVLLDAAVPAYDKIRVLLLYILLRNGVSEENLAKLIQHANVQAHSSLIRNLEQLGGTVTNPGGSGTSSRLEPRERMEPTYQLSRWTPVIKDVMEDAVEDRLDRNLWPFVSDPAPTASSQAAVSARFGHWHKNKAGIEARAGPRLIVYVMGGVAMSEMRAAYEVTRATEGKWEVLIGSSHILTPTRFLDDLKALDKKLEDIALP
Chain of UniProt Q96DI7 (Q96DI7 whole entry, looked up): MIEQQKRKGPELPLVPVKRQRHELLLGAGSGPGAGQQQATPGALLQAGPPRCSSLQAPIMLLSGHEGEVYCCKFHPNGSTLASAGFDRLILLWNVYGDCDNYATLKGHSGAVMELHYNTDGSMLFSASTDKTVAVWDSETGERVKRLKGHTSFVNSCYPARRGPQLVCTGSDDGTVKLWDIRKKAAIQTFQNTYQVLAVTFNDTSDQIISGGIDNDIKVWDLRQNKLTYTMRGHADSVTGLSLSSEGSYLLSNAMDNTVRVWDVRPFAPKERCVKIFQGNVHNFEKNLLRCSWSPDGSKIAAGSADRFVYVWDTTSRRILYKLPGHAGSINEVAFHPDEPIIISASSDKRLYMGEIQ
Chain of UniProt Q9BUA3 (Q9BUA3 whole entry, looked up): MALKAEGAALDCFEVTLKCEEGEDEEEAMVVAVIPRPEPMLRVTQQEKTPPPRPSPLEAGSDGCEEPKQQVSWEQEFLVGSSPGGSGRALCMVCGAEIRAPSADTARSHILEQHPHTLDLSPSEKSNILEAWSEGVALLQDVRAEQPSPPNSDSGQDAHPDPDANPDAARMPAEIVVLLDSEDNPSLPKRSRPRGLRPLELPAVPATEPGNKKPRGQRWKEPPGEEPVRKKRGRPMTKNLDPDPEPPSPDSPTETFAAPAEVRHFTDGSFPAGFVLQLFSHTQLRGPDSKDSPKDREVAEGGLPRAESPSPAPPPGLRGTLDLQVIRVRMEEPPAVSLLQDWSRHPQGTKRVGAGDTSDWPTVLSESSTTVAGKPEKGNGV
Chain of UniProt Q99805 (Q99805 whole entry, looked up): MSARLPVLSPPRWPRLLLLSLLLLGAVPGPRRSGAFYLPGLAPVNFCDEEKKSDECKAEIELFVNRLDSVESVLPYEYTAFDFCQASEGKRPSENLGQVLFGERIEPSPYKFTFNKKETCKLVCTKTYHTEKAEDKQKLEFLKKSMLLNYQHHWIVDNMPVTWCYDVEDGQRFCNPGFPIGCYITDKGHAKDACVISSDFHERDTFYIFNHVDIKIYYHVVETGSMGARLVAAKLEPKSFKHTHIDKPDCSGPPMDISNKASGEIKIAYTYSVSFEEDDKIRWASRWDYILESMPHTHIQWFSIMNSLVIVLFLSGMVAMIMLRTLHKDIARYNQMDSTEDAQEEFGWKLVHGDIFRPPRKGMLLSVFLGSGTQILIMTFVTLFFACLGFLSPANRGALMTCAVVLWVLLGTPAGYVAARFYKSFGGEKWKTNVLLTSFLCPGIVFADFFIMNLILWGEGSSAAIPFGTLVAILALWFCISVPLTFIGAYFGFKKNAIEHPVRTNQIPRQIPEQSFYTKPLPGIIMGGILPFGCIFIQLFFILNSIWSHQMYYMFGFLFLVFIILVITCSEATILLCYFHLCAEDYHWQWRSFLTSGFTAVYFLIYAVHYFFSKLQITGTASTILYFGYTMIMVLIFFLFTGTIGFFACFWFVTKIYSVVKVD
Chain of UniProt Q9ULP9 (Q9ULP9 whole entry, looked up): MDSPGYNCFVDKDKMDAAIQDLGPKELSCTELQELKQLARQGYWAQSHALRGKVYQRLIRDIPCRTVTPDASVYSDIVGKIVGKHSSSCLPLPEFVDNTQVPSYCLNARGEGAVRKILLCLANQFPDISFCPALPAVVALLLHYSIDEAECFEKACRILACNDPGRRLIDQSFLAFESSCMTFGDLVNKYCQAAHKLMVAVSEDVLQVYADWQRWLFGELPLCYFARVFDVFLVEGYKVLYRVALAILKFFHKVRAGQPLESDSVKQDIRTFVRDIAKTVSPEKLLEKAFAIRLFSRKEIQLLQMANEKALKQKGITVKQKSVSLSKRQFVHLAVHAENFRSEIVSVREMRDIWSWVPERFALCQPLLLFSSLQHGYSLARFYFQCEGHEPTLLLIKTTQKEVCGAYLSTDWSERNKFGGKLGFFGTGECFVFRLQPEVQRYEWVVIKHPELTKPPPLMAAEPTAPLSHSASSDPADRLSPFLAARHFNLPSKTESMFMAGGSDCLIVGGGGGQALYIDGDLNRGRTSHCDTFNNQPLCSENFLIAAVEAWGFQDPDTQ
Chain of UniProt O76094 (O76094 whole entry, looked up): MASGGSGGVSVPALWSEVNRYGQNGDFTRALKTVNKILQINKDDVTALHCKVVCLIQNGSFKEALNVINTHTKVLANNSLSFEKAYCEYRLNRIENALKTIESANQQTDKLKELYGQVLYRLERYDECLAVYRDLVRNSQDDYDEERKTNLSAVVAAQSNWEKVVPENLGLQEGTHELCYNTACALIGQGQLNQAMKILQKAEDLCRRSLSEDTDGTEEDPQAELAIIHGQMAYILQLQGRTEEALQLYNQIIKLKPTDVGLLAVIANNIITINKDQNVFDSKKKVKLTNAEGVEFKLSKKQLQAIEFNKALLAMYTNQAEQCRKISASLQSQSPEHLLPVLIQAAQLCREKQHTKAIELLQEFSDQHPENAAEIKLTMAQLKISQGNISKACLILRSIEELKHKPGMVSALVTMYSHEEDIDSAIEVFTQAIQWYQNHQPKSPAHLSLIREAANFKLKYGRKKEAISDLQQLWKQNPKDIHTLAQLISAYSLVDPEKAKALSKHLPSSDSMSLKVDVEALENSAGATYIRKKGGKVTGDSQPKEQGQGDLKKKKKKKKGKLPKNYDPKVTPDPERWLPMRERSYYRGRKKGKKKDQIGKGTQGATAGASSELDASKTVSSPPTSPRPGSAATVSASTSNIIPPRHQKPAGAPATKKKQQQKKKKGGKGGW
Chain of UniProt Q8NEF9 (Q8NEF9 whole entry, looked up): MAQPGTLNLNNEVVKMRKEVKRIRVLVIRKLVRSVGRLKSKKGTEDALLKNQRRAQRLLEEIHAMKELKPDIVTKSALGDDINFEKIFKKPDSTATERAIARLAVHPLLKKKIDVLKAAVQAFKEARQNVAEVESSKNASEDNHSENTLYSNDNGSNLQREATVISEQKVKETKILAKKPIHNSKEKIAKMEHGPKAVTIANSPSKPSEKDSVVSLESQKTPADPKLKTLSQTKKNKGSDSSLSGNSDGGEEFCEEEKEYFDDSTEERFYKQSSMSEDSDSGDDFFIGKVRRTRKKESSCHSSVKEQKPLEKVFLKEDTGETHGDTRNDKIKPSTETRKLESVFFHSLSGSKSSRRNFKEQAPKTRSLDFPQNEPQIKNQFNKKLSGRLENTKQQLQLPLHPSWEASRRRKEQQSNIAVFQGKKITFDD
Chain of UniProt Q9H4I9 (Q9H4I9 whole entry, looked up): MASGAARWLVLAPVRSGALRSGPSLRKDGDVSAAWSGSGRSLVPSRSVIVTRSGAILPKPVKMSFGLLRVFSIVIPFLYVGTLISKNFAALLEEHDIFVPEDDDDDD
Chain of UniProt P62072 (P62072 whole entry, looked up): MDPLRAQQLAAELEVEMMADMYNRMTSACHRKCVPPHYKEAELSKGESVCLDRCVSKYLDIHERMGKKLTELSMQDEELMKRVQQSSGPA

Row | Target | log2 fold change [1] | log2 fold change (crizotinib) | log2 fold change [2] | log2 fold change [3] | log2 fold change (duvelisib) | log2 fold change (gandotinib) | log2 fold change (tozasertib) | log2 fold change [4] | log2 fold change (doramapimod) | log2 fold change (ispinesib)
1 | SMDT1 (UniProt Q9H4I9) | 0.144 | 0.042 | 0.017 | -0.035 | 0.026 | -0.23 | -0.014 | 0 | 0.054 | 
2 | SRPRB (UniProt Q9Y5M8) | -0.006 | 0.01 | 0.059 | -0.042 | 0.012 | 0.055 | -0.017 | 0.083 | -0.026 | 0.055
3 | TGFBI (UniProt Q15582) | -0.021 | -0.047 | 0.215 | 0.181 | 0.067 | -0.451 | 0.031 | 0.043 | -0.182 | -0.159
4 | TATDN2 (UniProt Q93075) | 0.002 | -0.061 | 0.028 | 0.078 | 0.019 | 0.106 | 0.136 | 0.045 | 0.063 | 
5 | TBRG4 (UniProt Q969Z0) | -0.041 | -0.676 (active) | 0.137 | -0.005 | 0.066 | -0.364 | 0.04 | 0.174 | -0.081 | -0.254
6 | TERF2IP (UniProt Q9NYB0) | -0.021 | 0.085 | -0.072 | -0.099 | 0.016 | 0.028 | 0.108 | 0.005 | -0.019 | 0.044
7 | SNRNP40 (UniProt Q96DI7) | 0.033 | 0.116 | 0.14 | 0.023 | -0.015 | 0.22 | 0.019 | -0.059 | 0.071 | 0.077
8 | SPINDOC (UniProt Q9BUA3) | 0.09 | 0.104 | -0.059 | -0.074 | -0.296 | -0.001 | 0.14 | 0.053 | 0.097 | -0.008
9 | TJP2 isoform 7 (UniProt Q9UDY2) | 0.006 | -0.026 | 0.064 | -0.017 | 0.056 | -0.089 | 0.071 | 0.071 | 0.068 | -0.065
10 | SRSF11 (UniProt Q05519) | -0.037 | 0.015 | 0.045 | -0.277 (active) | 0.021 | -0.068 | 0.004 | 0.067 | -0.015 | 0.08
11 | TBCD (UniProt Q9BTW9) | -0.069 | 0.001 | 0.061 | -0.034 | 0.058 | -0.104 | 0.041 | 0.009 | 0.004 | -0.032
12 | STK39 (UniProt Q9UEW8) | 0.109 | -0.174 | 0.028 | 0.061 | 0.007 | -0.038 | -0.049 | 0.048 | -0.027 | -0.038
13 | SNX11 (UniProt Q9Y5W9) | -0.062 | -0.76 (active) | -0.021 | 0.012 | -0.486 (active) | -0.378 | -0.001 | 0.14 | -0.017 | -0.536 (active)
14 | STXBP2 isoform 3 (UniProt Q15833) | 0.049 | -0.301 | 0.022 | 0.039 | 0.019 | -0.03 | 0.03 | 0.17 | 0.152 | -0.306
15 | SMARCAD1 isoform 2 (UniProt Q9H4L7) | 0.029 | -0.112 | 0.088 | -0.054 | 0.081 | -0.042 | 0.059 | 0.15 | -0.058 | 0
16 | TBC1D24 (UniProt Q9ULP9) | 0.018 | -0.235 | 0.08 | -0.014 | 0.04 | -0.361 | -0.119 | 0.073 | 0.061 | -0.218
17 | SLC7A6 (UniProt Q92536) | -0.011 | 0.065 | -0.173 | -0.149 | 0.116 | -0.114 | -0.006 | -0.041 | 0.001 | 0.17
18 | SLC27A4 (UniProt Q6P1M0) | -0.008 | 0.069 | 0.059 | -0.015 | 0.082 | 0.122 | 0.001 | 0.123 | 0 | -0.103
19 | STK38 (UniProt Q15208) | 0.081 | -0.087 | 0.089 | -0.031 | 0.052 | -0.024 | 0.065 | 0.072 | -0.011 | 0.026
20 | TIMM10 (UniProt P62072) | -0.035 | 0.051 | 0.099 | -0.006 | 0.105 | 0.052 | 0.053 | 0.027 | 0.021 | 0.103
21 | SNX5 (UniProt Q9Y5X3) | -0.075 | -0.32 (active) | 0.022 | -0.014 | -0.145 | -0.138 | -0.071 | 0.036 | -0.019 | -0.236
22 | STK25 (UniProt O00506) | 0.04 | -0.2 | -0.011 | -0.026 | 0.051 | -0.074 | -0.027 | -0.001 | 0.019 | -0.071
23 | TELO2 (UniProt Q9Y4R8) | -0.022 | -0.055 | 0.013 | 0.233 | -0.055 | -0.198 | 0.013 | 0.176 | 0.094 | -0.136
24 | ST3GAL2 (UniProt Q16842) | 0.096 | -0.288 | -0.017 | 0.006 | 0.035 | 0.127 | 0.024 | 0.033 | 0 | -0.096
25 | STAT3 (UniProt P40763) | 0.059 | -0.126 | 0.105 | -0.063 | 0 | -0.184 | 0.073 | 0.088 | -0.009 | -0.03
26 | SRFBP1 (UniProt Q8NEF9) | -0.053 | -0.029 | -0.21 | 0.061 | -0.039 | 0.083 | 0.055 | -0.028 | 0.007 | -0.055
27 | SRP72 (UniProt O76094) | 0.021 | -0.121 | -0.017 | 0.167 | -0.004 | -0.08 | 0.068 | 0.154 | 0.051 | -0.185
28 | SMARCE1 (UniProt Q969G3) | -0.088 | 0.011 | 0.048 | 0.093 | 0.014 | -0.087 | 0.091 | 0.135 | 0.052 | 0.048
29 | TM9SF2 (UniProt Q99805) | 0.056 | -0.754 (active) | -0.017 | -0.049 | 0.064 | 0.008 | 0.028 | 0 | 0.007 | -0.089
30 | SNX1 (UniProt Q13596) | -0.134 | -0.247 | 0.028 | -0.025 | -0.214 | -0.319 (active) | -0.054 | 0.049 | -0.009 | -0.252
